# This is a sample that favours compounds with a hit; in the whole collection about 3.5% have one here.
# mHTT-CaM PPI inh: mutant huntingtin-calmodulin interaction inhibitors – biochemical, AlphaScreen, primary screen; P42858; AlphaScreen His-mHTT/GST-CaM binding, luminescence; inhibition, % at 15 µM; 190,000 compounds, 3.6% hits; AID 1671202, 2021;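 also: 0% = both proteins with DMSO and 100% = one protein alone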
# Pf apPOL inh: Pf-apPOL inhibitors, biochemical, fluorescence | Plasmodium falciparum apicoplast DNA polymerase (apPOL) | Recombinant Pf-apPOL, molecular beacon fluorescence, 1.5 h | inhibition, % at 10 µM | 210,000 compounds, 0.25% hits | AID 1794808, 2022
# Starred values were filed as active, the others as inactive; i = inactive; / = not tested or not shown. Rule as the data show it: active = inhibition above about 50%; inactive = the rest.
SMILES,mHTT-CaM PPI inh,Pf apPOL inh
CCN1c2cc(Cl)ccc2C(=O)NC12CCN(C(=O)NCc1ccc(F)cc1)CC2,58*,-2
CN(CCNC(=O)c1cc2c(s1)CN(C1CC1)C2)C1CCCCC1,0,-1
COc1ccc(C2Oc3ccccc3C3CC(c4ccc(C)o4)=NN32)cc1 (stereo unspecified),60*,-7
CC(C)C(=O)Nc1cccc(N2CCCN(Cc3ccccc3F)C2=O)c1,-4,-1
COC(=O)C12CC3CC(CC(NC(=O)c4ccc(Cn5ccnc5)cc4)(C3)C1)C2,0,-1
Cc1cccc(-c2ncccc2CNC(=O)c2ccc(F)cc2)c1,1,2
CCS(=O)(=O)CCSc1nc(C)cc(C)n1,17,51*
CCOc1ccc(C2=Nn3c(nnc3-c3cccc(OC)c3)SC2)cc1Cl,5,0
O=C1CC(c2cccs2)CC2=C1C(c1ccc(Cl)cc1)Nc1ccccc1N2 (stereo unspecified),33,-21
COc1cccc(-c2nc(C3CCN(C(=O)c4ccc(Cl)c(Cl)c4)CC3)no2)c1,97*,2
O=C(Nc1nnc2ccccn12)c1ccccc1,3,-8
Cc1ccc(CNc2ccc3[nH]ncc3c2)cc1,82*,-6
O=C(Nc1nnc(C2CC(=O)N(c3ccccc3)C2)o1)c1ccccn1 (stereo unspecified),100*,-213
COc1cc(/C=C2/SC(=N)NC2=O)cc(Br)c1O,8,-24
Cc1ccc(C2CC(c3cccs3)n3ncnc3N2)cc1 (stereo unspecified),4,-2
CCOc1ccccc1NC(NC(=O)c1ccco1)C(=O)c1ccc(Cl)cc1 (stereo unspecified),43,-4
CSc1ccc(CNC(=O)C2CCN(c3ccc(N4CCOCC4)nn3)CC2)cc1,16,-2
O=C(NCc1cc(-c2ccco2)on1)c1ccc(=O)oc1,14,63*
CC(=O)Nc1ccc(OCC(O)Cn2c3ccccc3c3ccccc32)cc1 (stereo unspecified),26,-2
O=C1OCCN1C(=O)[C@H]1[C@H](c2ccc(Cl)cc2)C(c2ccccc2)=NN1c1ccc(Br)cc1,65*,-3
Cc1cccc(CNC(=O)c2nn(C)c3c2CN(C(=O)c2cccs2)CC3)c1,30,-12
O=[N+]([O-])c1cc(Oc2ccc(F)c(Cl)c2)cc(-n2cnnn2)c1,14,/
Cc1csc(SCc2cc(=O)c(OC(=O)c3cccc([N+](=O)[O-])c3)co2)n1,2,13
C=CCNCCCOc1ccccc1C(C)CC (stereo unspecified),-13,-15
O=[N+]([O-])c1cc2c(cc1CN1CCN(c3cccc(Cl)c3)CC1)OCO2,77*,-2
SMILES,mHTT-CaM PPI inh,Pf apPOL inh
Cc1ccc(C(=O)N2CC(C)N(C(=O)c3ccc(C)o3)CC2C)o1 (stereo unspecified),2,-1
Cc1ccc(NC(=O)C2CC(=O)N(CCc3c[nH]c4ccc(F)cc34)C2)cc1C (stereo unspecified),27,-4
Cc1cccc(NC(c2cccc(C)n2)c2ccc3ccc(C)nc3c2O)n1 (stereo unspecified),76*,1
Cc1cc(I)cc2c1NC(C(=O)O)C1CC=CC21 (stereo unspecified),-1,1
Cc1ccccc1-c1onc(C)c1C(=O)NCc1ccc(C(F)(F)F)cc1,39,3
O=C1OC(c2ccc(Cl)cc2Cl)=N/C1=C\c1ccc([N+](=O)[O-])cc1,-2,-1
Cn1nc(C(C)(C)C)cc1C(=O)NCc1ccc2c(c1)CCO2,/,-18
Cc1nc2c(NC(=O)c3ccccn3)cccn2n1,50*,-14
Cc1nc2c(C(=O)NC3CC3)cnn2c(C)c1Cc1ccccc1Cl,58*,-6
COc1cccc(NC(=O)C2Oc3ccccc3NC2=O)c1 (stereo unspecified),-2,3
Nc1c(C(=O)Nc2nccs2)sc2nc3c(cc12)CCCCC3,64*,6
C#CCOc1c(Cl)cc(/C=C2\C(=O)ON=C2C)cc1OCC,22,-1
O=S(=O)(c1ccc(-c2csc(=Nc3ccccc3)n2CCO)cc1)N1CCCCC1,45,6
CCNC(=O)C1CC(c2ccccc2)CN(C(=O)C2CC2)C1 (stereo unspecified),-5,-3
O=C(COc1ccccc1F)NCCn1nc(-c2ccco2)ccc1=O,2,-2
Cc1ccc(C)n1-c1ccc(Br)cc1,/,-6
O=C1OC(c2ccc(Cl)cc2)=N/C1=C/c1ccccc1[N+](=O)[O-],-2,-2
CCNC(=O)c1nc(N2CCCC2)c2c(C)scc2n1,26,-4
Cc1ccc(CN2C(=O)CCc3c(C)nc(-c4ccncc4)nc32)o1,71*,9
O=S(=O)(NC1CCCCC1)c1ccc2[nH]c3c(c2c1)CCCCC3,95*,-3
COc1ccc(-c2cc(C(=O)N3CCCC3c3cc(C(C)C)no3)no2)cc1OC (stereo unspecified),0,0
Cc1cc[n+](C2C(c3ccc([N+](=O)[O-])cc3)C(C#N)=C(S)NC2(O)C2CC2)cc1 (stereo unspecified),58*,-2
O=C1CCCC2=C1C(c1ccc(Br)cc1)n1nc(-c3ccco3)nc1N2 (stereo unspecified),84*,1
COC(=O)c1ccsc1NC(=O)c1c[nH]c2ccccc12,30,-2
CCCc1[nH]n(-c2ccc(F)cc2)c(=O)c1C=NCC(O)c1ccccc1 (stereo unspecified),10,3
SMILES,mHTT-CaM PPI inh,Pf apPOL inh
COc1cc(Br)cc2c1OC(c1ccc3c(c1)OCO3)C([N+](=O)[O-])=C2 (stereo unspecified),68*,-3
Cc1ccc(S(=O)(=O)N=C2C=CC(=O)C(Br)=C2)c(C)c1,93*,-8
Cc1c(NC(=O)c2ccccc2I)cccc1-c1nc2ccccc2s1,4,-4
CCOc1ccc(NC(=O)C(c2ccccc2)c2ccccc2)c([N+](=O)[O-])c1,50*,-8
O=[N+]([O-])c1ccc(-c2csc(N3CCCC3)n2)cc1,-2,-2
CC(Oc1cc2oc(=O)cc(-c3ccccc3)c2cc1Cl)C(=O)O (stereo unspecified),100*,-1
COc1cccc(CNC(=O)C2CCCN(c3nnc4ccccn34)C2)c1 (stereo unspecified),-1,-2
CCC(=O)Nc1c(-c2ccc(F)c(F)c2)nc2ccccn12,12,0
Cc1cc2c(cc1C)NC(c1ccc(F)cc1)C1=C(CC(C)(C)CC1=O)N2 (stereo unspecified),20,-16
COc1ccc(Cl)cc1C(=O)Nc1c(C)cccc1C(C)C,-23,3
CC(C)CC(=O)N1CCc2c(c(C(=O)NCc3ccc(F)cc3)nn2C)C1,59*,-1
COc1ccc(C=C2Oc3c(ccc4c3CN(Cc3ccncc3)CO4)C2=O)c(OC)c1,49,-26
N#CC1=C(N)Oc2cc(N)ccc2C1c1ccc(Cl)c(Cl)c1 (stereo unspecified),75*,-12
Cc1cccc(C(=O)Nc2cccc(C#N)c2)c1,-14,-2
COc1ccc(C(=O)NCCSCc2cccc(C)c2)cc1OC,6,-6
CCOc1cc(CN2CCCC2c2cc(C)on2)ccc1OCC(N)=O (stereo unspecified),20,-10

# Screens (PubChem BioAssay)
